PAFAH1B2 inh – inhibitors of human PAFAH1B2; P68402; recombinant PAFAH1B2, FP-rhodamine activity probe, fluorescence polarization; 340,000 tested, 1.2% active; AID 492953; inhibition, % at 3.39 µM;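 active = inhibition above the mean of all tested compounds plus 3 SD, cut at about 24% in these data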;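 note: 0% = enzyme with DMSO and 100% = wells lacking PAFAH1B2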
Fam108B counter – counter-screen for RBBP9 inhibitors: inhibitors of mouse Fam108B | 300,000 tested, 0.33% active | inhibition, % at 9.51 µM | recombinant Fam108B, FP-Rh probe fluorescence polarization;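 active = inhibition above the screen mean inhibition plus 3 SD, computed separately per campaign, cut at about 18% in these data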;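 note: inhibitors lower polarization as less probe binds the enzyme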
PAFAH2 inh – inhibitors of human PAFAH2. recombinant PAFAH2, FP-rhodamine activity probe, fluorescence polarization. inhibition, % at 3.39 µM. 340,000 tested, 0.99% active. AID 492956;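 active = inhibition above the mean over all tested compounds plus 3 SD, cut at about 30% in these data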;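 note: inhibitors block probe labeling of enzyme so polarization drops; 0% = enzyme with DMSO and 100% = wells lacking PAFAH2 protein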
pPAFAH inh – inhibitors of human plasma PAF acetylhydrolase (pPAFAH). inhibition, % at 3.39 µM. recombinant pPAFAH, FP-rhodamine probe fluorescence polarization. 330,000 tested, 1.5% active;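 active = inhibition above the mean inhibition across the screen plus 3 SD, cut at about 25% in these data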;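 note: inhibitors block binding of the rhodamine activity-based probe so polarization drops; 0% = enzyme with DMSO and 100% = wells lacking pPAFAH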
PAFAH1B3 inh – blocks human PAF acetylhydrolase 1B catalytic subunit 3; Q15102; recombinant PAFAH1B3, FP-rhodamine probe, fluorescence polarization; inhibition, % at 3.39 µM; 340,000 tested, 0.28% active; AID 492972;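 active = inhibition above the screen-wide average of all tested compounds plus 3 SD, cut at about 25% in these data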;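 note: 0% = enzyme with DMSO only and 100% = wells lacking PAFAH1B3 protein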
Target sequence (Q15102 whole entry, looked up): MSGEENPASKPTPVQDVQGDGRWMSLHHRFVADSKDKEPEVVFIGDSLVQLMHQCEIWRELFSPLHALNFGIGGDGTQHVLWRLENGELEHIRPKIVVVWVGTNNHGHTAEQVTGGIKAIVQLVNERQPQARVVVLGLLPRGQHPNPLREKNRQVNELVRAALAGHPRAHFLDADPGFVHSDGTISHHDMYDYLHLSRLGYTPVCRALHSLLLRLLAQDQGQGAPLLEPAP
PME-1 primary – blocks human protein phosphatase methylesterase 1 | recombinant PME-1, FP-Rh probe fluorescence polarization | 320,000 tested, 0.53% active | AID 2130 | inhibition, % at 5.9 µM | Q9Y570;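 active = inhibition above the campaign mean of all compounds plus 3 SD, cut at about 26% in these data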;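 note: competitive labeling of PME-1 active site by serine hydrolase directed probe; 0% = PME-1 with DMSO and 100% = wells lacking PME-1 enzyme; inhibitors block probe labeling so polarization falls and inhibition rises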
Target sequence (Q9Y570 whole entry, looked up): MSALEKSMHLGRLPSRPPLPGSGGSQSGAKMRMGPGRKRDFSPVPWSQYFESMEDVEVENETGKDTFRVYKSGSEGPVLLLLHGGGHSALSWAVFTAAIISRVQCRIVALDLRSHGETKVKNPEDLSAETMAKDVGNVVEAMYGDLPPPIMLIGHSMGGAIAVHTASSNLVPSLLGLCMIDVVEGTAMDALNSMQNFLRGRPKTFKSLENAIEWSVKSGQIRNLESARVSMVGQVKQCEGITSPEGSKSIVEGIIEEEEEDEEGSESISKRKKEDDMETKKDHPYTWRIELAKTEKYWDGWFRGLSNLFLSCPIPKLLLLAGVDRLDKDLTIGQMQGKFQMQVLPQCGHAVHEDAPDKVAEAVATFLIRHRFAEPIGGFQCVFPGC
Starred values were filed as active, the others as inactive. In the library only some 2.8% were active in any assay of this set; here they are far more common.

For O=C1C=C(O)c2c(O)cccc2C1=O the results were Fam108B counter 6, pPAFAH inh 27* and PME-1 primary 7.
`Cc1nc2ccc(S(=O)(=O)NCC(=O)NCc3ccc4c(c3)OCO4)cc2s1` gave PAFAH1B2 inh 6, Fam108B counter 7, PAFAH2 inh 13, pPAFAH inh 6, PAFAH1B3 inh 4 and PME-1 primary 1.
`Nc1nc(-c2ccc(Br)cc2)cs1` gave PAFAH1B2 inh 83*, Fam108B counter 0, PAFAH2 inh 3, pPAFAH inh 8, PAFAH1B3 inh 6 and PME-1 primary 6.
COc1ccc(-c2oc3ccc(-c4ccc5c(c4)OCO5)cc3c2C#CC2(O)CCCCC2)cc1 was read as PAFAH1B2 inh -7, Fam108B counter -24, PAFAH2 inh -16, pPAFAH inh -1, PAFAH1B3 inh -9 and PME-1 primary -27.
For O=C(Nc1cccnc1)c1ccc(S(=O)(=O)c2ccc(Cl)cc2)cc1 the results were PAFAH1B2 inh 27*, Fam108B counter -5, PAFAH2 inh -6, pPAFAH inh 6, PAFAH1B3 inh 4 and PME-1 primary 3.
COc1ccc(CNC(=O)C2(CC3CC(c4ccccc4)=NO3)CCN(C(=O)C3CCCC3)CC2)cc1 (centres undefined) was read as PAFAH1B2 inh 11, Fam108B counter 2, PAFAH2 inh 1, pPAFAH inh 8, PAFAH1B3 inh 6 and PME-1 primary -5.
For COc1ccc(/C=C/C(=O)OCC(=O)NC2CCCC(C)C2C)c(OC)c1 (centres undefined) the results were PAFAH1B2 inh -2, PAFAH2 inh 76*, pPAFAH inh 29* and PAFAH1B3 inh -1.
Screening S=C(NCc1ccc(Cl)cc1)NC1CCN(Cc2ccccc2)CC1 returned PAFAH1B2 inh 8, Fam108B counter -1, PAFAH2 inh 4, pPAFAH inh 1, PAFAH1B3 inh 4 and PME-1 primary 5.
`Cc1cc(C(=O)N/N=C/c2cccc([N+](=O)[O-])c2)c(C)n1-c1ccccc1` gave PAFAH1B2 inh 3, Fam108B counter 4, PAFAH2 inh -3, pPAFAH inh 12, PAFAH1B3 inh 8 and PME-1 primary 29*.
Screening O=C(COc1ccccc1)Nc1ccc(Cl)cn1 returned PAFAH1B2 inh 2, Fam108B counter 2, PAFAH2 inh -1, pPAFAH inh -2, PAFAH1B3 inh 3 and PME-1 primary -5.
`Cc1ccc(NC(=O)CNC(c2ccccc2)c2ccccc2)c(F)c1` gave PAFAH1B2 inh 2, Fam108B counter -4, PAFAH2 inh 5, pPAFAH inh -1, PAFAH1B3 inh -10 and PME-1 primary 0.
For COc1ccc(CCNCC2C(Oc3ccc(Cl)cc3)C(=O)N2c2ccccc2C)cc1OC (centres undefined) the results were PAFAH1B2 inh -4, Fam108B counter -2, PAFAH2 inh -3, pPAFAH inh 3, PAFAH1B3 inh -6 and PME-1 primary 0.
Screening CCOC(=O)Cn1c(=O)oc2cc(S(=O)(=O)NC3CCCCC3)ccc21 returned PAFAH1B2 inh 5, Fam108B counter 3, PAFAH2 inh -1, pPAFAH inh 6, PAFAH1B3 inh -8 and PME-1 primary -2.
For CCOc1cc(CNCCc2ccc(S(N)(=O)=O)cc2)ccc1OCc1ccc(Cl)cc1 the results were PAFAH1B2 inh 28*, Fam108B counter 1, PAFAH2 inh 1, pPAFAH inh 0, PAFAH1B3 inh 3 and PME-1 primary 2.
O=C(COC(=O)COc1ccc(Cl)cc1)NCCCc1ccccc1 was read as PAFAH1B2 inh 29*, PAFAH2 inh 5, pPAFAH inh 14 and PAFAH1B3 inh 0.
Screening COC(=O)CCCC1=CC2=CC(=O)C(C)(OC(=O)c3cccs3)C(=O)C2=CO1 (centres undefined) returned Fam108B counter 3, pPAFAH inh 43* and PME-1 primary 8.
`COc1ccccc1CN1CC(C(=O)N(Cc2cnn(C)c2)C(C)C)CCC1=O` (centres undefined) gave PAFAH1B2 inh 0, Fam108B counter 0, PAFAH2 inh -4, pPAFAH inh 3, PAFAH1B3 inh 2 and PME-1 primary 5.
`Cc1ccc(Nc2nnc(SCC(=O)c3ccc(O)cc3O)s2)cc1` gave PAFAH1B2 inh 4, Fam108B counter 8, PAFAH2 inh 11, pPAFAH inh 21, PAFAH1B3 inh 7 and PME-1 primary 37*.
`Cc1c(N=Cc2cc3c(cc2[N+](=O)[O-])OCO3)cccc1[N+](=O)[O-]` gave PAFAH1B2 inh 9, Fam108B counter 7, PAFAH2 inh 6, pPAFAH inh 49*, PAFAH1B3 inh -1 and PME-1 primary 1.
Screening CCCc1cc(=O)oc2cc(C)c(CN3CCCC3)c(O)c12 returned PAFAH1B2 inh 2, Fam108B counter 6, PAFAH2 inh 23, pPAFAH inh 25*, PAFAH1B3 inh 8 and PME-1 primary -1.
O=C(CCNS(=O)(=O)c1ccccc1)OCC(=O)c1ccc(Cl)cc1 was read as PAFAH1B2 inh 16, Fam108B counter -1, PAFAH2 inh 2, pPAFAH inh 26*, PAFAH1B3 inh 1 and PME-1 primary 7.
`COc1cccc(NC(=O)COC(=O)c2ccc(C)c(S(=O)(=O)N3CCCCC3)c2)c1` gave PAFAH1B2 inh 2, PAFAH2 inh 28, pPAFAH inh 2, PAFAH1B3 inh 2 and PME-1 primary -3.
For COc1cccc(C(=O)Oc2ccc(/C=N/Nc3ccc(C(=O)O)cc3)cc2OC)c1 the results were PAFAH1B2 inh 10, Fam108B counter 14, PAFAH2 inh 1, pPAFAH inh 28*, PAFAH1B3 inh 11 and PME-1 primary 32*.
`CC(C)CNC(=O)c1cccc(NC(=O)CSc2ccc(Cl)cc2)c1` gave PAFAH1B2 inh 30*, Fam108B counter 3, PAFAH2 inh -3, pPAFAH inh 3, PAFAH1B3 inh 7 and PME-1 primary 1.
For Cc1nc(SCCc2ccccc2)[nH]c(=O)c1C the results were PAFAH1B2 inh 6, Fam108B counter 3, PAFAH2 inh 2, pPAFAH inh 27*, PAFAH1B3 inh 7 and PME-1 primary -1.
For O=C(O)c1ccc2nc(-c3ccccc3)c(-c3ccccc3)nc2c1 the results were PAFAH1B2 inh 22, Fam108B counter 0, PAFAH2 inh -2, pPAFAH inh 6, PAFAH1B3 inh 0 and PME-1 primary -1.
Screening CC(=O)Nc1ccc(-c2csc(NC(=O)C3CSC4(C)CCC(=O)N34)n2)cc1 (centres undefined) returned PAFAH1B2 inh 1, Fam108B counter 0, PAFAH2 inh -2, pPAFAH inh 7, PAFAH1B3 inh 2 and PME-1 primary -1.
For Cc1ccc(C(=O)N2[C@@H]3CN(C)C(=O)[C@@]2(Cc2ccccc2)[C@H]2C(=O)N(C)C(=O)[C@@H]32)cc1 the results were PAFAH1B2 inh 3, PAFAH2 inh 1 and PAFAH1B3 inh 2.
